The source of these data is the supplement of paper PMC4840960.

Experiment [1] has as its system E18 rat cortical neuron-glia co-culture. In words: fiber score / MBP score (myelination specific beyond OL differentiation) (ratio); higher = more myelination-specific MBP alignment. As to conditions: treatment time: 8 days (DIV5-DIV13). In short, it runs like this:
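Reported values are fiber score (continuous MBP fiber length per Olig2+ nucleus) divided by MBP score (thresholded MBP area × intensity per Olig2+ nucleus). They come from primary E18 rat cortical co-cultures treated with library compounds at 1 or 5 µM in myelination medium from DIV5 to DIV13, then fixed in 4 % paraformaldehyde, immunostained for MBP and Olig2 with DAPI, and analysed over four 10X fields per well in duplicate wells.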

Experiment [2] shares this test system. Kind of experiment: myelination (MBP fiber length per Olig2+ nucleus), % of 1 µM DAPT response (DMSO = 0) (% of DAPT); higher = more myelination, active = 50 or more. To be noted: treatment time: 8 days (DIV5-DIV13). The essentials:
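Rat cortical co-cultures from E18 tissue were dissociated with papain and plated at 20,000 cells/well on 96-well plates coated with poly-d-lysine/laminin. From DIV5 to DIV13, library compounds were added at 1 or 5 µM in myelination medium. After fixation in 4 % paraformaldehyde, cultures were immunostained for MBP and Olig2 and counterstained with DAPI, and four 10X fields were analysed in each of duplicate wells. The myelination value is the length of continuous straight MBP fibers per Olig2+ nucleus, normalised so that 0.1 % DMSO is 0 and a 1 µM positive control is 100.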

With `COc1ccc2c3c1O[C@H]1C[C@@H](O)C=C[C@@]31CCN(C)C2` [Galantamine], the entries for the “fiber score / MBP score” value in experiment [1] (1 µM) and in experiment [1] (5 µM) were 0.69 and 0.673, respectively. Also, the figures for the myelination in experiment [2] (1 µM) and in experiment [2] (5 µM) were -60.3 (inactive) and -40.7 (inactive), respectively.
For `c1ccc2c(c1)CCCC2C1=NCCN1` (stereo not given) [Tyzine] the same measures were 0.783, 0.873, -6.18 (inactive) and -2.07 (inactive).
In the same order, the values of `CO/N=C(\C(=O)N[C@@H]1C(=O)N2C(C(=O)O)=C(COC(N)=O)CS[C@H]12)c1ccco1` [Cefuroxime] are 0.749, 0.663, -44.2 (inactive) and -51.7 (inactive).
For `CC(=O)OCC(=O)[C@@]1(O)CC[C@H]2[C@@H]3C[C@H](C)C4=CC(=O)C=C[C@]4(C)[C@H]3[C@@H](O)C[C@@]21C` [Methylprednisolone acetate] the same measures were 0.468, 0.413, -10.5 (inactive) and -15.1 (inactive).
As to `CCN(CC)CC(=O)Nc1c(C)cccc1C` [Lidocaine], the “fiber score / MBP score” value in experiment [1] (1 µM) stood at 0.745; in experiment [1] (5 µM) it was 0.698. The myelination is -26.3 (inactive) in experiment [2] (1 µM) and -24.5 (inactive) in experiment [2] (5 µM).
In the same order, the values of `COc1ccc(C(=O)NCc2ccc(OCCN(C)C)cc2)cc1OC` [Itopride] are 0.63, 0.693, -10.9 (inactive) and -10.7 (inactive).
In the same order, the values of `Nc1nc(Cl)nc2c1ncn2[C@@H]1O[C@H](CO)[C@@H](O)[C@H]1O` [2-Chloroadenosine] are 0.752, 0.764, -12.4 (inactive) and -10.5 (inactive).
In the same order, the values of `CCCCN1CCCCC1C(=O)Nc1c(C)cccc1C` (stereo not given) [Bupivacaine] are 0.752, 0.575, -11.2 (inactive) and -16.6 (inactive).
`Nc1nnc(-c2cccc(Cl)c2Cl)c(N)n1` [Lamotrigine]: the “fiber score / MBP score” value was 0.703 in experiment [1] (1 µM) and 0.746 in experiment [1] (5 µM). For the same compound, the myelination in experiment [2] (1 µM) is -23.5 (inactive); in experiment [2] (5 µM), -15.5 (inactive).
In the same order, the values of `CN1C(C(=O)Nc2ccccn2)=C(O)c2ccccc2S1(=O)=O` [Piroxicam] are 0.787, 1.04, -10.9 (inactive) and -8.56 (inactive).
